Compound activity (PubChem)
These entries were drawn from the full list.
aSyn 5UTR act = Activators via SNCA 5'UTR binding, MLPCN. alpha-synuclein 5'UTR reporter, activators screen. activity score, % (tested at 7.5 µM), hits read low. hit rate 7.1% among 300,000. AID 1814, 2009; in the data active = activity score below about -60%
An asterisk follows results filed as active.

SMILES	aSyn 5UTR act
CCCc1ccc2oc(C(=O)NCc3nnc(C)o3)c(C)c2c1	-128*
O=[N+]([O-])c1ccc(-n2cc(-c3ccccc3)nn2)cc1	-80*
CCOc1ccc(-c2csc(Cn3c(CN4CCN(C)CC4)nc4ccccc4c3=O)n2)cc1	-66*
CC(=O)c1ccc(Nc2c3c(nc4ccccc24)CCCC3)cc1	-195*
Cc1ccc(-n2nnnc2Sc2nc([N+](=O)[O-])nn2C)cc1	-71*
COc1ccccc1C(=O)COC(=O)/C=C/c1ccccc1	-69*
O=C(CCc1ccccc1)Nc1ccccc1	-80*
COC(=O)C1=C(C)NC(C)=C(C(=O)OC)C1c1ccc(-c2cccc(Cl)c2Cl)o1	-72*
CC(C)(C)c1cc(C(=O)NCCN2CCCC2)cc(C(C)(C)C)c1	-82*
CC1CCC(C(C)C)C(=O)/C1=C/c1ccc(N)cc1 (stereo unspecified)	-173*
CC(C)COC(=O)Nc1nnc(Cc2ccccc2)s1	-97*
CCN(CC)c1ccc(NC(=S)Nc2ccc(F)cc2)cc1	-91*
CCCSc1nsc(NC(=O)Nc2ccc(F)cc2F)n1	-129*
COc1ccccc1/C=C/C=N/NC(=O)c1cnccn1	-69*
Clc1cc(Cl)c2nc(N3CCCCC3)sc2c1	-152*
Clc1ccc(CN=C2Nc3ccccc3CS2)cc1	-182*
CCc1ccc(-c2ccc(SCC(=O)Nc3nnc(C)s3)nn2)cc1	-83*
COC(=O)CCN1CCc2cc(N=Nc3ccc([N+](=O)[O-])cc3)ccc21	-96*
Cc1[nH][nH]c(=O)c1C=Nc1ccc(C(F)(F)F)cc1	-77*
Cc1ccc(SCc2cn3ccccc3n2)cc1	-97*
Cc1cccc(-n2ncc3c(NCCCO)ncnc32)c1	-101*
C=CCNC(=S)NC(=O)c1ccc(C)c(Br)c1	-106*
Cc1ccc(-n2cnc3cc(NCc4cccs4)ccc32)cc1	-94*
O=C1C2C3C=CC(C4CC34)C2C(=O)N1/N=C/c1ccc([N+](=O)[O-])s1 (stereo unspecified)	-85*
Cc1ccc(-c2cc(C(=O)NCc3cnn(C)c3C)c3cc(Br)ccc3n2)cc1	-64*
SMILES	aSyn 5UTR act
O=C(Nc1cccc(-c2ccc(N3CCOCC3)nn2)c1)c1ccccc1	-80*
Cc1ccc(NC(=S)c2nc3ccccc3[nH]2)c(C)c1	-116*
COC(=O)c1cnn(-c2nc(-c3ccccc3)cs2)c1N	-171*
CCOC(=O)c1ccc(-c2ccc3[nH]c4ccccc4c(=O)c3c2)cc1F	-81*
CCC(C)(C)C(=O)Nc1nnc(CCc2ccccc2)s1	-141*
CCCC(C)C(=O)Nc1nc(C)c(-c2csc(Nc3cc(OC)ccc3OC)n2)s1 (stereo unspecified)	60
Cc1ccc(NC(=O)Cn2nnc3ccccc3c2=O)cc1	-93*
O=[N+]([O-])c1ccc(C(O)CSC(=S)N2CCCCC2)cc1 (stereo unspecified)	-181*
O=C(c1cc2ccccc2oc1=O)N(Cc1cccs1)C1CCS(=O)(=O)C1 (stereo unspecified)	-104*
Cc1ccc(O)c(/C=N/NC(=O)c2[nH]ncc2Br)c1	-113*
O=C(Nc1ncc([N+](=O)[O-])s1)c1cccs1	-106*
COc1ccc(/C=N/Nc2ccccn2)cc1OC	-114*
Cc1cccc(NC(=O)NC(=O)c2ccccc2)n1	-139*
O=C(NCc1cccnc1)NC1(C(F)(F)F)Oc2ccccc2O1	-66*
Cc1ccc(-c2nc(C=Nc3ccccc3)c(O)o2)cc1	-102*
C=C(C)CSc1nnc(-c2ccc(OC)cc2)n1N	-103*
CC(C)(C)N=Cc1cc(-c2ccccc2)sc1O	-162*
Cc1nn(-c2ccccc2)c(Cl)c1/C=N/NC(=O)OC(C)(C)C	-131*
O=C1CCCC2=C1C(c1ccco1)Nc1ccc(C(=O)c3ccccc3)cc1N2 (stereo unspecified)	-81*
COc1ccc(C(=O)NNC2=Nc3cccc4cccc2c34)cc1	58
Cc1nc2cc(-c3ccccc3)nn2c(C)c1CCC(=O)NCc1ccco1	53
O=c1c(-c2ccc(Cl)cc2)c[nH]n1-c1ccccc1	-145*
COc1cc(CCC(C)=O)ccc1OC(=O)c1c(F)cccc1Cl	-185*
C/C(=N\NC(=O)c1cc(O)ccc1O)c1cccc(NC(=O)c2ccc(Cl)cc2)c1	-99*
COC(=O)c1c(NC(=O)/C=C/C(=O)O)sc(C)c1-c1ccc(C(C)C)cc1	-68*
SMILES	aSyn 5UTR act
COc1ccccc1C(=O)Nc1cc(C)on1	-114*
CCCCOc1ccc2c(c1)C(=O)c1cc(O)ccc1-2	-209*
Nc1nc(COc2ccccc2)cs1	-67*
O=C(NC(=S)NC1CCCCC1)c1ccccc1	-95*
COc1ccc(C2=Nn3c(nnc3-c3ccco3)SC2)cc1OC	79
CS(=O)(=O)Nc1cccc(C2=NN(S(C)(=O)=O)C(c3ccc4c(c3)OCO4)C2)c1 (stereo unspecified)	-86*
O=C(N/N=C/c1ccccc1F)c1csc2c1CCCC2	-235*
Cc1ccc2nc(-c3ccc(NC(=O)C(C)Sc4nncs4)cc3)sc2c1 (stereo unspecified)	61
COc1cc(/C=C/c2ccc3cccc(O)c3n2)ccc1O	-67*
CCOC(=O)CCS(=O)(=O)c1nc(-c2ccccc2)cc(C(F)(F)F)n1	-129*
Cc1cc(NCCN2CCOCC2)n2ncc(-c3ccccc3)c2n1	-62*
C/C(=N\NC(=O)c1nn(C)c(C)c1Br)c1ccc(NC(=O)c2ccc(C)s2)cc1	-149*
CCc1nonc1NC(=O)c1oc2cc(Br)ccc2c1C	-113*
COc1ccc2nc(SCc3cccc(C)c3)nc(C)c2c1	-106*
Cn1cccc1CNC(=O)Nc1ccc(Cl)c(Cl)c1	-212*
O=C(Nc1ccc(F)cc1)Nc1ccc2c(c1)CCC2	-120*
COc1cc(/C=C2\COC/C(=C\c3cc(OC)c(OC)c(OC)c3)C2=O)cc(OC)c1OC	103
COc1ccc(C)cc1N(C(=O)COc1cccc(F)c1)c1nc2ccccc2s1	-110*
Cc1ccc(/C=N/Nc2ccc(Cl)nn2)cc1	-151*
COc1ccc(/C=N/NC(=O)c2cnccn2)cc1O	-63*
O=C(CNS(=O)(=O)c1cccs1)Nc1ccc2c(c1)OCCO2	-91*
C[C@]12CCC(=O)C=C1CC[C@@H]1[C@@H]2[C@@H](O)C[C@]2(C=O)[C@@H](C(=O)CO)CC[C@@H]12	-78*
COc1ccccc1OCc1cc(C(=O)N(C)CCC2CCCCO2)no1 (stereo unspecified)	-96*
CCc1nnc(NC(=O)/C=C/c2cccs2)s1	-160*
O=C(CC1Sc2ccccc2NC1=O)c1ccc(Br)cc1 (stereo unspecified)	-218*
SMILES	aSyn 5UTR act
Clc1ccc(-c2nnsc2SCc2ccccc2)cc1	-75*
CC(On1c(-c2ccccc2)nc2ccc(Cl)cc21)C(=O)O (stereo unspecified)	-62*
Cc1cccc(N=Nc2c(C)[nH]n(C(N)=S)c2=O)c1C	-199*
CC(C)(C)C(=O)/C=C/c1ccc(Oc2ccccc2)cc1	-155*
Nc1ccccc1-c1nnc(-c2ccccc2N)n1N	-113*
COc1ccc(NCc2nc3ccccc3n2C)cc1	-129*
c1ccc(Nc2nc(-c3ccncc3)cs2)cc1	-151*
COc1cccc(OCC(=O)O/N=C(\N)c2ccncc2)c1	-90*
c1ccc(-c2nc3c([nH]2)CCc2nonc2-3)cc1	-66*
COc1ccc(NC(=O)Nc2ccc(F)cc2)cn1	-65*
COc1ccc(CCC(=O)Nc2ccc(-c3noc(-c4ccc(OC)c(OC)c4)n3)cc2)cc1	-158*
